In PubChem BioAssay (Tox21):
Values joined by “and” are separate entries in the source; they are usually repeats but may differ in a detail not shown here. Equal values may be shown once. Records with an inconclusive call do not appear. Some compounds were tested as several samples or in several runs, with calls that do not always agree. Active and inactive are the calls of the source. Calls follow the shape of the dose curve; as a rule, active = well fitted cell-killing curve with a large enough effect in the repeat runs; inconclusive = weak or mixed curves; inactive = flat fitted curve, though single readings scatter.

Assay: qHTS RealTime-Glo MT Cell Viability Assay in HepG2 cells - 8 hour (AID 1224873); also: nearly all actives have a fitted effect of over 55% in size
Settings: RealTime-Glo luminescence; series mostly up to 76.8 µM; viability change, negative = cytotoxic: at the top concentration
Source text: National Center for Advancing Translational Sciences [NCATS]
NIH Chemical Genomics Center [NCGC]
U.S. Environmental Protection Agency [EPA]
National Institutes of Environmental Health Sciences [NIEHS]
National Toxicology Program [NTP]
U.S. Food and Drug Administration [FDA]
Measure of cell viability is critical in the cell-base assay. Analysis of cell viability is necessary for the characterization of cell responses to cytotoxic drugs and environmental stress. A RealTime-Glo MT Cell Viability Assay to monitor cell viability in real time of continues cell culture during 40 hours of compound treatment was used to screen Tox21 10K library compounds in HepG2 cells. The RealTime-Glo MT Cell Viability Assay is a nonlytic, homogeneous, bioluminescent method to measure cell viability in real time using a simple, plate-based method. The assay involves adding NanoLuc luciferase and a cell-permeant prosubstrate to cells in culture. Viable cells reduce the proprietary prosubstrate to generate a substrate for NanoLuc luciferase. This substrate diffuses from cells into the surrounding culture medium, where it is rapidly used by the NanoLuc Enzyme to produce a luminescent signal. The signal correlates with the number of viable cells, making the assay well suited for cytotoxicity studies.
Tox21 Assay Protocol Summary:
The mixture of HepG2 cell suspension and reagents were dispensed at 600cells/6 ul/well in 1536-well tissue culture treated black solid bottom plates using a Multidrop dispenser. After the assay plates were incubated at a 37 C/5% CO2 incubator for 5 hours, 23 nL of compounds dissolved in DMSO, positive and negative controls was transferred to the assay plate by a pintool work station. The plates were incubated at 37 C for 40 hours. The luminescence intensity were measured at 0h, 8h, 16h, 24h, 32h and 40h time points using ViewLux plate reader during compound treatment.
% is scaled to controls: 0 for no effect and ±100 for the full control effect; potency is read from the fitted curve at half-maximal effect.

| SMILES | Potency | viability change, negative = cytotoxic |
| --- | --- | --- |
| CCCCCCCCCCCCCCCC[n+]1ccccc1 | 57.5 µM (active) and 49 µM (active) and 48.3 µM (active) | – |
| Oc1ccc(C(c2ccc(O)cc2)(C(F)(F)F)C(F)(F)F)cc1 | – | -17% (inactive) |
| CCSC(C)CC1CC(=O)C(/C(CC)=N/OC/C=C/Cl)=C(O)C1 (stereo not given) | – | 0.863% [at 35.3 µM] (inactive) |
| CCOP(=S)(OCC)SCCS(=O)(=O)CC | – | -10.9% (inactive) |
| CC(=O)[O-].CC(=O)[O-].[Hg+2] | 2.45 µM (active) | – |
| COS(=O)(=O)c1ccc(C)cc1 | – | 1.42% (inactive) |
| Cl/C=C\CCl | – | -1.43% (inactive) |
| Cc1ccc(OP(=O)(Oc2ccccc2)Oc2ccccc2)cc1 | – | -0.27% (inactive) |
| C1CCC2CCCCC2C1 (stereo not given) | – | -0.9% (inactive) |
| Cc1cc(SCc2sc(-c3ccc(C(F)(F)F)c(F)c3)nc2C)ccc1OCC(=O)O | – | -17.3% (inactive) |
| O=C(O)C1C2CCC(O2)C1C(=O)O (stereo not given) | inactive | – |
| CC(c1ccc(O)cc1)c1ccc(O)cc1 | inactive | – |
| Cc1cc(C(F)(C(F)(F)F)C(F)(F)F)ccc1NC(=O)c1cccc(I)c1C(=O)NC(C)(C)CS(C)(=O)=O | – | -7.09% [at 35.3 µM] (inactive) |
| C=CC(=O)OCC(COC(=O)C=C)(COC(=O)C=C)COC(=O)C=C | 3.09 µM (active) | – |
| COP(N)(=S)OC | – | 0.377% (inactive) |
| CC(=O)OC1(c2ccccc2)CCN(CCc2ccccc2)CC1 | – | -10.4% (inactive) |
| O=[N+]([O-])c1cc(C(F)(F)F)c(Cl)c([N+](=O)[O-])c1Cl | 43.6 µM (active) | – |
| CN(CCCC(=O)c1cccnc1)N=O | – | -11.6% (inactive) |
| CCOC(=O)CC(=O)CCl | – | -18.1% (inactive) |
| CCCCCCCCCCCCCCCC[N+](C)(C)C | inactive and 49 µM (active) | – |

| SMILES | Potency | viability change, negative = cytotoxic |
| --- | --- | --- |
| SCc1ccco1 | – | 2.23% (inactive) |
| N#Cc1ccccc1Cl | – | -9.2% (inactive) |
| N#CCc1ccc(Cl)cc1 | – | -5.71% (inactive) |
| O=C(NC(=O)c1c(F)cccc1F)Nc1cc(Cl)c(OC(F)(F)C(F)F)c(Cl)c1 | – | -0.105% (inactive) |
| Clc1ccc(COC(Cn2ccnc2)c2ccc(Cl)cc2Cl)cc1 (stereo not given) | 43.5 µM (active) | – |
| CC(=O)/C=C/c1ccc2c(c1)OCO2 | – | -7.5% (inactive) |
| CCC[CH2][Sn]([CH2]CCC)([CH2]CCC)[O]C(=O)c1ccccc1 | 0.776 µM (active) | – |
| Oc1ccccc1Br | – | 2.17% (inactive) |
| O=C1c2ccccc2C(=O)C1C(=O)C(c1ccccc1)c1ccc(Cl)cc1 (stereo not given) | – | -18% (inactive) |
| C[C@H]1O[C@@H](O[C@H]2[C@@H](O)C[C@H](O[C@H]3[C@@H](O)C[C@H](O[C@H]4CC[C@@]5(C)[C@H](CC[C@@H]6[C@@H]5CC[C@]5(C)[C@@H](C7=CC(=O)OC7)CC[C@]65O)C4)O[C@@H]3C)O[C@@H]2C)C[C@H](O)[C@@H]1O | inactive | – |
| N#CC(Cl)Cl | – | -21.3% (inactive) |
| CCOP(=S)(OCC)SCS(=O)(=O)CC | – | 5.13% (inactive) |
| Brc1c(Br)c(Br)c(Oc2c(Br)c(Br)c(Br)c(Br)c2Br)c(Br)c1Br | – | 5% [at 15.8 µM] (inactive) |
| COc1cc(N)c(Cl)cc1C(=O)NC1CN2CCC1CC2 (stereo not given) | – | 2.6% [at 35.3 µM] (inactive) |
| CCN | – | 3.3% (inactive) |
| CCCCCCCCCCCCBr | – | -0.296% (inactive) |
| CC(=O)O[C@H]1CC[C@@]2(C)C(=CC[C@@H]3[C@@H]2CC[C@]2(C)C(=O)CC[C@@H]32)C1 | – | -3.69% (inactive) |
| BrCC(Br)c1ccccc1 (stereo not given) | – | 4.54% (inactive) |
| BrC(Br)Br | – | 0.487% (inactive) |
| N#CCCSCCC#N | – | 1.47% (inactive) |
